Source: paper PMC5836133, “The intracellular immune receptor Rx1 regulates the DNA-binding activity of a Golden2-like transcription factor”
Whole data set: some 16,000 sequences, median “e-score” near -0.044, cut for the highest 2% near 0.38. The list comes from a sample in which the highest values are over-represented; it also holds similar and randomly drawn sequences.

Target: T1, GST-NbGlk1(82-244) (Nicotiana benthamiana)
T1 chain: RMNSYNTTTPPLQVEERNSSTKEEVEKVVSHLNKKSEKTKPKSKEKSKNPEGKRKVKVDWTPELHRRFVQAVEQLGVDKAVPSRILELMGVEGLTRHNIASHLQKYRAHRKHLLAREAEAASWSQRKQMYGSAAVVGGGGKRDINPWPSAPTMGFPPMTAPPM
Experiment: protein-binding microarray; NbGlk1 is a Golden2-like transcription factor of Nicotiana benthamiana; high values mean tight binding
Conditions: protein: recombinant; tags: GST (pTH6838); dsDNA, one strand shown

Row | Sequence | binding signal
1 | ATTCTTAG | 0.253 ± 0.0124 E-score
2 | AGAATCAA | 0.342 ± 0.0419 E-score
3 | ATTTCCGG | 0.295 ± 0.0475 E-score
4 | AATCCCTG | 0.283 ± 0.0408 E-score
5 | CAGATTAC | 0.47655 ± 0.000118 E-score
6 | CAAAAATC | 0.399 ± 0.00565 E-score
7 | AATCATGT | 0.304 ± 0.0651 E-score
8 | ACGCAATA | 0.2818 ± 0.000398 E-score
9 | AGAAATCA | 0.3794 ± 0.00281 E-score
10 | AAATCACG | 0.381 ± 0.0177 E-score
11 | AGATATAC | 0.241 ± 0.00443 E-score
12 | ATCGCTTC | 0.206 ± 0.0242 E-score
13 | AAATATAG | 0.237 ± 0.00681 E-score
14 | ATACGAGA | 0.231 ± 0.0125 E-score
15 | ACAATCCC | 0.2757 ± 0.00233 E-score
16 | AAGGGATT | 0.3179 ± 0.00237 E-score
17 | ACAGATAT | 0.415 ± 0.0135 E-score
18 | CAATCTGG | 0.4139 ± 0.000981 E-score
19 | AATCCAAC | 0.348 ± 0.0137 E-score
20 | ATCGCACA | 0.256 ± 0.0485 E-score
21 | ATAAATCC | 0.244 ± 0.0187 E-score
22 | ACAATATC | 0.3871 ± 0.00293 E-score
23 | ATTTTTAA | 0.221 ± 0.0275 E-score
24 | AGCAATCC | 0.412 ± 0.0143 E-score
25 | ATTCCCGG | 0.283 ± 0.0331 E-score

Row | Sequence | binding signal
26 | ACCGCAAT | 0.302 ± 0.00387 E-score
27 | AGATTCTC | 0.4901 ± 0.00333 E-score
28 | AGATCCAG | 0.261 ± 0.0749 E-score
29 | AATCGGGT | 0.272 ± 0.0576 E-score
30 | AGGCAAAT | 0.238 ± 0.00762 E-score
31 | ATTGCGAG | 0.24 ± 0.0521 E-score
32 | CAATCGTA | 0.235 ± 0.0447 E-score
33 | ATCTATAC | 0.231 ± 0.121 E-score
34 | ATCTTCGC | 0.237 ± 0.0198 E-score
35 | AAAATTCC | 0.201 ± 0.0158 E-score
36 | AAAAAATC | 0.439 ± 0.0166 E-score
37 | AATCAAAT | 0.297 ± 0.0152 E-score
38 | AATTCCCG | 0.27 ± 0.108 E-score
39 | AGATCTAC | 0.347 ± 0.0432 E-score
40 | AAGATTTA | 0.333 ± 0.0668 E-score
41 | ATACAGAT | 0.232 ± 0.0349 E-score
42 | AATAGAAT | 0.2556 ± 0.00204 E-score
43 | AATCGCGG | 0.317 ± 0.0232 E-score
44 | AATCTCCT | 0.4008 ± 0.00273 E-score
45 | AATCTGGG | 0.428 ± 0.0442 E-score
46 | ACGCGATC | 0.437 ± 0.0114 E-score
47 | AAAAATCG | 0.389 ± 0.0127 E-score
48 | AAGATATA | 0.3097 ± 0.00108 E-score
49 | ACGGAAAT | 0.345 ± 0.0654 E-score
50 | AGATACGG | 0.372 ± 0.019 E-score

Row | Sequence | binding signal
51 | AGATCTAT | 0.337 ± 0.0129 E-score
52 | ATTCCAAG | 0.205 ± 0.0718 E-score
53 | ATCTCCTC | 0.296 ± 0.0162 E-score
54 | AACAGATC | 0.305 ± 0.0266 E-score
55 | ATCTCCGC | 0.293 ± 0.0913 E-score
56 | AAAATCAG | 0.381 ± 0.0189 E-score
57 | ATCTCTTC | 0.286 ± 0.00741 E-score
58 | ATCCGTTA | 0.315 ± 0.0322 E-score
59 | ATATCATA | 0.307 ± 0.0181 E-score
60 | ATTAAATC | 0.217 ± 0.0673 E-score
61 | AATATACG | 0.253 ± 0.0484 E-score
62 | AATATCTA | 0.402 ± 0.018 E-score
63 | AAATACGG | 0.207 ± 0.0643 E-score
64 | AGAAATCG | 0.338 ± 0.0619 E-score
65 | AATCGAGC | 0.207 ± 0.052 E-score
66 | AATCGTAT | 0.339 ± 0.0131 E-score
67 | AATCTCGT | 0.436 ± 0.0316 E-score
68 | CAAATCAG | 0.268 ± 0.0183 E-score
69 | ATTCTAGA | 0.2 ± 0.0443 E-score
70 | ATCCCACA | 0.234 ± 0.0752 E-score
71 | AATATATC | 0.311 ± 0.00568 E-score
72 | ACGAGAAT | 0.31 ± 0.0433 E-score
73 | CACAATCA | 0.27 ± 0.109 E-score
74 | CAATCTAA | 0.351 ± 0.0122 E-score
75 | AACGTATA | 0.225 ± 0.0359 E-score

Row | Sequence | binding signal
76 | AATCTTTA | 0.352 ± 0.0119 E-score
77 | ATCAGTGA | 0.218 ± 0.0932 E-score
78 | AGATCCGG | 0.291 ± 0.0113 E-score
79 | ATCTGATG | 0.241 ± 0.0502 E-score
80 | ACAGATCC | 0.234 ± 0.05 E-score
81 | AATAAAAT | 0.285 ± 0.0273 E-score
82 | AGGAGATA | 0.228 ± 0.0512 E-score
83 | ATCCTCTA | 0.342 ± 0.0176 E-score
84 | ATATTTCC | 0.369 ± 0.00928 E-score
85 | ATCTTCAA | 0.303 ± 0.0183 E-score
86 | ATGAAAAT | 0.321 ± 0.0714 E-score
87 | ATTTGGTG | 0.213 ± 0.0582 E-score
88 | AGATTCGG | 0.413 ± 0.00846 E-score
89 | AAATCGTC | 0.354 ± 0.0288 E-score
90 | AATCAGGA | 0.394 ± 0.0134 E-score
91 | ATCCCGGA | 0.308 ± 0.0187 E-score
92 | ACGTGGAT | 0.283 ± 0.0431 E-score
93 | AAATTCCC | 0.294 ± 0.0591 E-score
94 | AAGAATCG | 0.374 ± 0.0323 E-score
95 | ATTTGTTA | 0.237 ± 0.0814 E-score
96 | AGCTAGAT | 0.216 ± 0.00676 E-score
97 | ATCTGGTG | 0.3327 ± 0.000333 E-score
98 | AATCTCAT | 0.4204 ± 0.00133 E-score
99 | AAATCATT | 0.223 ± 0.00449 E-score
100 | CAATCTCC | 0.349 ± 0.0541 E-score

Row | Sequence | binding signal
101 | ATAGATTG | 0.327 ± 0.0261 E-score
102 | AATCAATA | 0.274 ± 0.0307 E-score
103 | AATGAATC | 0.262 ± 0.0542 E-score
104 | AAATCCAT | 0.422 ± 0.0113 E-score
105 | AATTTTGG | 0.25 ± 0.0182 E-score
106 | ACGAAGAT | 0.31 ± 0.00598 E-score
107 | ATATTCGG | 0.228 ± 0.0147 E-score
108 | ATCTCAGC | 0.22 ± 0.0276 E-score
109 | ACTGAAAT | 0.278 ± 0.0182 E-score
110 | ATTCCCGA | 0.333 ± 0.0675 E-score
111 | AGGATTGC | 0.45 ± 0.0104 E-score
112 | ATATTGCC | 0.249 ± 0.0822 E-score
113 | AAATCTCA | 0.444 ± 0.0165 E-score
114 | ATTCTATC | 0.261 ± 0.0903 E-score
115 | AGAATCCT | 0.439 ± 0.00609 E-score
116 | AAATCCGC | 0.432 ± 0.0197 E-score
117 | AATCCTTC | 0.265 ± 0.077 E-score
118 | AATCCGCT | 0.388 ± 0.0352 E-score
119 | AATCCAGG | 0.415 ± 0.00511 E-score
120 | ACGATTTC | 0.411 ± 0.0236 E-score
121 | ATCGTGGA | 0.273 ± 0.0839 E-score
122 | AAATCCTA | 0.417 ± 0.00908 E-score
123 | AGGGAAAT | 0.334 ± 0.0487 E-score
124 | ATCCACTA | 0.247 ± 0.0967 E-score
125 | AGATCGCC | 0.353 ± 0.0264 E-score

Row | Sequence | binding signal
126 | ATGATTGC | 0.33 ± 0.019 E-score
127 | ATTTGTAC | 0.228 ± 0.0254 E-score
128 | AATATTCG | 0.258 ± 0.049 E-score
129 | AATAGATC | 0.247 ± 0.0558 E-score
130 | ATTCTTGA | 0.221 ± 0.0445 E-score
131 | ATCCCCGG | 0.256 ± 0.0142 E-score
132 | CAAATCAC | 0.272 ± 0.0674 E-score
133 | AATATTGC | 0.225 ± 0.0215 E-score
134 | AATCTCGG | 0.429 ± 0.00874 E-score
135 | AAGGAATC | 0.396 ± 0.0666 E-score
136 | AGATCCGA | 0.307 ± 0.0187 E-score
137 | ATCTTGAC | 0.272 ± 0.0538 E-score
138 | ATAGAGAA | 0.231 ± 0.0678 E-score
139 | AGATTCAC | 0.289 ± 0.0335 E-score
140 | AATCCTGA | 0.399 ± 0.0138 E-score
141 | ACAAGAGA | 0.277 ± 0.0453 E-score
142 | ACGAAATA | 0.246 ± 0.0511 E-score
143 | AAATCGCA | 0.3786 ± 0.00224 E-score
144 | ATGATTTC | 0.387 ± 0.0129 E-score
145 | ACAATCGA | 0.201 ± 0.0349 E-score
146 | ACGATATC | 0.444 ± 0.0119 E-score
147 | ATACGTTA | 0.277 ± 0.00931 E-score
148 | ATCCCAAT | 0.201 ± 0.0789 E-score
149 | CAATCTGC | 0.305 ± 0.0551 E-score
150 | ACGAATCA | 0.247 ± 0.0177 E-score

Row | Sequence | binding signal
151 | AGTATCCG | 0.328 ± 0.0412 E-score
152 | ATCTCTAA | 0.216 ± 0.0218 E-score
153 | AGGGCAAT | 0.201 ± 0.0755 E-score
154 | AAATATCG | 0.375 ± 0.0121 E-score
155 | AAATCGGG | 0.354 ± 0.0193 E-score
156 | ATGCAAAT | 0.299 ± 0.0135 E-score
157 | AAAGTAAT | 0.215 ± 0.0195 E-score
158 | ATTCTGGA | 0.248 ± 0.0551 E-score
159 | ATTTCTCC | 0.242 ± 0.0333 E-score
160 | AAAGATCC | 0.292 ± 0.0246 E-score
161 | AAGAATCT | 0.449 ± 0.0147 E-score
162 | AATAGATA | 0.245 ± 0.0719 E-score
163 | ACGCAATC | 0.4798 ± 0.00123 E-score
164 | ATCCTAGA | 0.263 ± 0.0827 E-score
165 | AGAGATCG | 0.303 ± 0.0386 E-score
166 | AATCAGCG | 0.312 ± 0.0496 E-score
167 | ATCTGCTG | 0.291 ± 0.0162 E-score
168 | AGAATCAT | 0.359 ± 0.0327 E-score
169 | AAAAATCC | 0.437 ± 0.00502 E-score
170 | ATTTGCTC | 0.253 ± 0.0795 E-score
171 | AGATCTGA | 0.332 ± 0.0671 E-score
172 | ATTACTCA | 0.208 ± 0.0879 E-score
173 | ATACCGCA | 0.211 ± 0.101 E-score
